Experimental data reported in ChEMBL document CHEMBL3433997, “St. Jude Leishmania screening dataset” (2016).

Each molecule was assayed against Glucose transporter (Leishmania mexicana) (UniProt O61059) (assay: ST_JUDE_LEISH: Cytotoxicity at 2uM final concentration against transgenic Leishmania Mexicana promastigotes LmGT2 that are glucose transport deficient and complemented with the L. Mexicana glucose transporter 2. Activity is measured by DNA content using SYBR green in vitro).
Assay type: functional
CCCN1CCN(CCCCNc2c3ccccc3nc3ccccc23)CC1 gave an inhibition of 27.7%. Molecule COc1cccc(C(=O)NCc2cccs2)c1OCc1ccccc1 has an inhibition of 1.15%. With COc1ccc(Nc2cc(C)nc(Nc3ccc(NC(C)=O)cc3)n2)cc1 the inhibition was 32.2%. CC(C)C(=O)NC(Nc1ccc([N+](=O)[O-])cc1)C(Cl)(Cl)Cl (stereo not given) was tested, and the inhibition was 1.48%. With N=C(N)NCCCN(Cc1ccccc1)c1ccc(Cl)cc1 the inhibition was 4.83%. COc1ccc(S(=O)(=O)N(CC(=O)NN=C(C)c2cccs2)c2cc(C)cc(C)c2)cc1OC was tested, and the inhibition was -1.17%. Work on Cc1ccc2c(c1)C1(CC(=O)N(CCc3scnc3C)C1=O)C(=O)N2Cc1ccccc1 (stereo not given) yielded an inhibition of 3.42%. CCN(CCCN1CCCCC1)c1cc(C)nc(Nc2ccc(Cl)cc2)n1 was tested, and the inhibition was 1.8%. Molecule CN(C)Cc1ccc(-c2ccc(NC(=O)c3ccc4c(=O)n(Cc5ccccc5)cnc4c3)cc2)cc1 has an inhibition of 63.3%. With CCN(CC)c1ccc(C=CC(=O)NCCN2CCC(N(C)C3CCCCC3C)CC2)cc1 (stereo not given) the inhibition was -0.02%. COc1cc(C(=O)N2CCC(CCN3CCC4(CC3)CN(S(C)(=O)=O)c3ccccc34)CC2Cc2ccc(Cl)c(Cl)c2)cc(OC)c1OC (stereo not given) showed an inhibition of 3.27%. CCOC(=O)N1CCN(C(=O)Nc2ccc(Cl)cc2)CC1 gave an inhibition of 0.32%. O=C(NC1CCN(Cc2ccccc2)CC1)c1ccc(CNC2CCN(Cc3ccccc3)CC2)cc1 was tested, and the inhibition was 4.42%. O=C(Nc1ccc2c(c1)OCCO2)c1cc(-c2cccnc2)nc2ccc(Cl)cc12 gave an inhibition of 0.65%. With Cc1cccc2nc(-c3cccc(-c4cccc(NC(=O)Nc5ccccc5)c4)c3)[nH]c12 the inhibition was 3.26%. Cc1cnc(C(=O)Nc2cccc(-c3cccc(-c4nc5cccc(C)c5[nH]4)c3)c2)cn1 was tested, and the inhibition was 0.5%. CC(C)C[C@@H](CNC[C@H](CC(C)C)NC(=O)OC(C)(C)C)NC(=O)OC(C)(C)C showed an inhibition of -0.19%. With COc1cc2nc(Nc3ccc4c(c3)OCCO4)nc(N)c2cc1OC the inhibition was 1.75%. For COc1cccc2cc(C(=O)N[C@@H](CC(C)C)C(=O)N[C@H](C=NN3CC(=O)NC3=O)CC(C)C)oc12, the inhibition was 2.23%. O=C(CCc1c[nH]cn1)Nc1cccc(-c2ccc(-c3nc4ccccc4[nH]3)s2)c1 was tested, and the inhibition was 1.88%. Molecule Cc1nnc2c(NC(=O)NC3CCCC3)cc3cc(-c4ccc(CN5CCCCC5)cc4)ccc3n12 has an inhibition of 0.13%. COc1ccc2c(=NN=Cc3ccc(F)cc3)cc(C)[nH]c2c1 showed an inhibition of 11.6%. Molecule Cc1ccccc1C1CCN(C2CCC(NC(=O)c3ccc(-c4cc(C(F)(F)F)nn4C)s3)CC2)CC1 (stereo not given) has an inhibition of 9.51%. Molecule CCOc1cc(Cc2cnc(N)nc2N)cc(Br)c1OC has an inhibition of 2.29%. Cc1cc(N2CCNCC2)c2cc(NC(=O)Nc3ccc(Cl)c(Cl)c3)ccc2n1 showed an inhibition of 3.64%. Molecule CN(C)CCOc1ccc(-c2cc(-c3ccnc(N)n3)c(-c3ccc(Cl)c(O)c3)o2)cc1 has an inhibition of 2.71%. Cc1ccc(Cn2cnc3cc(C(=O)Nc4ccc(-c5cccc(CN(C)C)c5)cc4)ccc3c2=O)o1 was tested, and the inhibition was 51.1%. CCOC(=O)C(NC(=O)Cc1ccccc1)C(C)C (stereo not given) showed an inhibition of -3.14%. CCCCN(CCCC)CCNC(=O)c1cccc(NC(=O)N2CCc3cc(SC)c(C(F)(F)F)cc32)c1 gave an inhibition of 2.86%. For COc1ccc(N2C(=O)c3c(c4ccccc4n3C)C2c2ccccc2O)cc1 (stereo not given), the inhibition was 5.53%. For CCOc1cc(C(C)C)ccc1C1CCN(CCCCNC(=O)c2ccc(NC(=O)c3ccc(Cl)cc3)cc2)CC1, the inhibition was 2.65%. In the case of O=C(/C=C/c1ccc(Cl)c(Cl)c1)NCCCCCN1CCCN(C(=O)Nc2cc(Cl)nc(Cl)c2)CC1, the inhibition is reported as 5.94%. O=C(Nc1ccc(-c2nc3ccccc3[nH]2)cc1)C1CCCN(CC2CC2)C1 (stereo not given) gave an inhibition of 4.89%. N#Cc1ccc(NC(=O)N2CCCN(CCCCCNC(=O)/C=C/c3ccc(Cl)c(Cl)c3)CC2)cc1 was tested, and the inhibition was 5.16%. Cc1cc(-c2ccc3c(c2)CC[C@@H](N[C@@H](C)c2ccccc2)C3)cnc1N was tested, and the inhibition was 2.23%. Work on COc1cc(Nc2ccc3cc(S(=O)(=O)N4CCCCC4C)ccc3n2)cc(OC)c1OC (stereo not given) yielded an inhibition of 0.58%. Molecule Cc1[nH]c(C)c(-c2ccc(OCc3cccc(C(F)(F)F)c3)nc2)c(=O)c1Br has an inhibition of 35%. For CC(=O)Nc1nc(C(=O)Nc2cccc(-c3ccc(-c4nc5cc(F)ccc5[nH]4)cc3)c2)cs1, the inhibition was 4.22%. CC[C@H](C)CNC(=O)c1cncc(-c2cccc(CN3CCC(N4CCCC4)CC3)c2)c1 showed an inhibition of -0.34%. CN1CCCC(CN2CCN(Cc3ccc(-c4ccc(-c5nc6ccccc6[nH]5)s4)cc3)CC2)C1 (stereo not given) showed an inhibition of 9.58%.
